This is an account of results in article PMC5540273 (PLoS ONE, 2017).

Some test systems named below: PRKD3; PRKG1; PRKG2; PRKX; PRP4; QSK; RAF1; RET; RIOK1; RIOK2; RIOK3; RIPK1; RIPK2; RIPK4; RIPK5; ROCK2; ROS1; ROCK1.
What all share (details): concentration: 1 μM,replicates: in singlicate; n = 1
The next test concerns T1, PRKR.
T1 construct: gene EIF2AK2

The next test relates to T2, PYK2.
T2 construct: gene PTK2B
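Further: KINOMEscan kinase panel screen.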

Consider `Nc1nc(Nc2ccccc2)cc(-c2ccc3c(N)n[nH]c3c2)n1` [GSK2225749], for which the “%Inh” value was 0% with PRKD3; 12% in the test with PRKG1; 45% in the test with PRKG2; 3% in the test on PRKR; 57% in the test on PRKX; 60% with PRP4. Moreover, the “%Inh” value in the test on PYK2 is 0%; with QSK, 0%; with RAF1, 0%; in the test on RET, 6%; with RIOK1 it was 98.5%; in the test on RIOK2, 54%. Further, the “%Inh” value with RIOK3 is 76%; in the test on RIPK1, 0%; in the test on RIPK2, 0%; with RIPK4, 44%; in the test on RIPK5, 0%; with ROCK2, 45%. Also, the “%Inh” value with ROS1 was 0%.
Take `Cc1occc1-c1nc(N)c(OC[C@@H](N)Cc2c[nH]c3ccccc23)cc1-c1cc2c(C)n[nH]c2cn1` [GSK1660450]: the “%Inh” value in the test with PRKD3 is listed as 100%; in the test with PRKG1, 78%; in the test with PRKG2, 96.2%; in the test on PRKR, 0%; in the test with PRKX, 79%; with PRP4 it was 0%. In addition, the “%Inh” value was 0% in the test on PYK2; 90.4% in the test on QSK; 0% in the test with RAF1; 23% with RET; 87% in the test on RIOK1; 16% with RIOK2. Besides, the “%Inh” value with RIOK3 was 59%; in the test on RIPK1, 0%; in the test with RIPK2 it was 10%; in the test with RIPK4, 4%; in the test with RIPK5, 0%; with ROCK1 it was 93.7%. Moreover, the “%Inh” value with ROCK2 was found to be 82%; with ROS1 it was 4%.
Take `CC(C)N1C(=O)Cc2cc(Nc3ncc(C(F)(F)F)c(NCc4cccc(S(C)(=O)=O)c4)n3)ccc21`: the “%Inh” value in the test with PRKD3 is 0%; in the test on PRKG1 it was 0%; in the test with PRKG2, 8%; in the test on PRKR it was 0%; in the test with PRKX, 0%; in the test with PRP4, 25%. Further, the “%Inh” value was found to be 22% with PYK2; 0% in the test with QSK; 0% in the test on RAF1; 86% in the test on RET; 46% in the test on RIOK1; 21% with RIOK2. Further, the “%Inh” value is 88% in the test on RIOK3; 0% in the test with RIPK1; 4% with RIPK2; 42% in the test on RIPK4; 43% in the test with RIPK5; 3% in the test on ROCK1. Besides, the figures for the “%Inh” value with ROCK2 and with ROS1 were 0% and 59%, respectively.
For `Cc1ccc(-n2nc(C(C)(C)C)cc2NC(=O)Nc2ccc(OCCN3CCOCC3)c3ccccc23)cc1` [GW839464], the “%Inh” value in the test with PRKD3 came out at 16%; in the test with PRKG1, 0%; with PRKG2, 3%; in the test on PRKR, 8%; in the test with PRKX, 0%; with PRP4 it was 15%. In addition, the “%Inh” value was 1% with QSK; 26% with RAF1; 54% in the test on RET; 54% in the test on RIOK1; 0% in the test on RIOK2; 8% with RIOK3. For the same compound, the “%Inh” value with RIPK1 is reported as 29%; in the test on RIPK2, 0%; with RIPK4 it was 0%; in the test on RIPK5, 0%; in the test with ROCK1 it was 0%; with ROCK2, 0%. In the test with ROS1, the “%Inh” value is reported as 0%.
For `Cc1cc(C(=O)Nc2ccc(Oc3ccc4nc(NC(=O)C5CC5)cn4n3)cc2)nn1-c1ccccc1`, the “%Inh” value with PRKD3 was 0%; with PRKG1, 8%; in the test with PRKG2, 6%; with PRKR, 18%; with PRKX, 0%; in the test on PRP4, 0%. In addition, the “%Inh” value was found to be 0% in the test on QSK; 75% with RAF1; 81% in the test on RET; 17% in the test on RIOK1; 0% with RIOK2; 41% in the test on RIOK3. The “%Inh” value was 0% in the test with RIPK1; 24% in the test with RIPK2; 0% in the test on RIPK4; 0% in the test with RIPK5; 0% with ROCK1; 0% with ROCK2. Further, the “%Inh” value in the test with ROS1 is 0%.
Regarding `C[C@H]1Oc2cc(cnc2N)-c2c(nn(C)c2C#N)CN(C)C(=O)c2ccc(F)cc21`, the “%Inh” value with PRKD3 is 8%; with PRKG1 it was 0%; in the test with PRKG2, 10%; in the test with PRKR, 0%; in the test on PRKX, 7%; in the test on PRP4, 0%. The “%Inh” value in the test on PYK2 is reported as 99.6%; in the test on QSK, 0%; in the test with RAF1 it was 0%; with RET it was 22%; in the test with RIOK1, 0%; in the test with RIOK2, 0%. Moreover, the “%Inh” value worked out at 0% in the test with RIOK3; 12% in the test with RIPK1; 0% in the test on RIPK2; 0% with RIPK4; 89% in the test with RIPK5; 0% in the test with ROCK1. Further, the “%Inh” value in the test with ROCK2 stood at 0%; with ROS1, 98.5%.
In the case of `Cc1n[nH]c2ccc(-c3cc(OC[C@@H](N)Cc4ccccc4)cnc3-c3ccoc3)cc12.O=C(O)C(F)(F)F.O=C(O)C(F)(F)F` [GSK507358], the “%Inh” value in the test with PRKD3 is listed as 100%; with PRKG1, 0%; in the test with PRKG2 it was 0%; in the test on PRKR, 4%; with PRKX it was 84%; with PRP4, 27%. The “%Inh” value with PYK2 came out at 40%; in the test on QSK, 5%; in the test with RAF1, 0%; with RET, 8%; in the test on RIOK1 it was 93%; with RIOK2 it was 0%. For the same compound, the “%Inh” value came to 72% in the test on RIOK3; 0% in the test on RIPK1; 0% in the test on RIPK2; 0% in the test on RIPK4; 0% with RIPK5; 31% with ROCK1. In addition, the figures for the “%Inh” value in the test on ROCK2 and with ROS1 were 33% and 0%, respectively.
As for `COc1ccc(C[C@@H](CN)NC(=O)c2cc(Br)c(-c3ccnc4[nH]ccc34)s2)cc1.Cl.Cl` [GSK1389063], the “%Inh” value in the test with PRKD3 amounted to 94.4%; in the test with PRKG1, 98.7%; in the test with PRKG2 it was 98.9%; with PRKR, 1%; with PRKX, 94.2%; with PRP4, 18%. For the same compound, the “%Inh” value with PYK2 is 47%; in the test on QSK, 0%; with RAF1, 5%; with RET, 98.4%; with RIOK1, 89%; in the test with RIOK2, 49%. Further, the “%Inh” value with RIOK3 stood at 80%; in the test on RIPK1, 0%; with RIPK2, 4%; with RIPK4, 36%; in the test on RIPK5 it was 28%; in the test on ROCK1, 100%. Moreover, the results for the “%Inh” value with ROCK2 and in the test with ROS1 were 95.2% and 59%, respectively.
As for `CC(C)Nc1cc(-c2ccc3c(N)n[nH]c3c2)nc(N)n1` [GSK2221681], the “%Inh” value came out at 0% in the test on PRKD3; 0% in the test on PRKG1; 42% in the test on PRKG2; 0% in the test with PRKR; 79% in the test on PRKX; 7% in the test with PRP4. The “%Inh” value with PYK2 came out at 0%; with QSK, 0%; in the test on RAF1, 0%; in the test with RET, 0%; with RIOK1, 94.1%; in the test on RIOK2, 19%. Also, the “%Inh” value in the test on RIOK3 is listed as 66%; in the test on RIPK1 it was 0%; with RIPK2, 0%; in the test on RIPK4, 66%; in the test with RIPK5 it was 0%; in the test with ROCK1, 7%. Also, the entries for the “%Inh” value with ROCK2 and in the test with ROS1 were 41% and 5%, respectively.
In the case of `CCn1c(-c2nonc2N)nc2c(C#CC(C)(C)O)nc(OCCN)cc21.Cl.Cl` [GSK902056], the “%Inh” value turned out to be 37% with PRKD3; 39% in the test with PRKG1; 97% in the test with PRKG2; 0% with PRKR; 91.6% with PRKX; 8% in the test on PRP4. Moreover, the “%Inh” value in the test on PYK2 is 9%; with QSK it was 23%; in the test with RAF1, 0%; in the test with RET, 23%; with RIOK1, 0%; in the test on RIOK2 it was 8%. In addition, the “%Inh” value in the test with RIOK3 was 0%; in the test on RIPK1, 0%; in the test with RIPK2, 0%; in the test with RIPK4, 0%; in the test with RIPK5, 4%; with ROCK1, 18%. For the same compound, the results for the “%Inh” value in the test with ROCK2 and in the test with ROS1 were 0% and 2%, respectively.
Turning to `C[C@@H](Oc1cc(-c2cnn(C3CCNCC3)c2)cnc1N)c1c(Cl)ccc(F)c1Cl`, the “%Inh” value was found to be 63% in the test on PRKD3; 0% in the test on PRKG1; 3% in the test with PRKG2; 26% in the test with PRKR; 35% with PRKX; 0% in the test on PRP4. For the same compound, the “%Inh” value is on record as 80% with PYK2; 0% in the test on QSK; 0% in the test on RAF1; 39% in the test with RIOK1; 0% in the test with RIOK2; 50% in the test on RIOK3. The “%Inh” value came to 6% in the test on RIPK1; 32% in the test with RIPK2; 34% in the test with RIPK4; 80% with RIPK5; 5% in the test with ROCK1; 20% in the test with ROCK2.
As to `C=CC(=O)Nc1cc2c(Nc3ccc(F)c(Cl)c3)ncnc2cc1OCCCN1CCOCC1` [GW781483], the “%Inh” value is reported as 0% in the test with PRKD3; 0% in the test with PRKG1; 31% with PRKG2; 0% with PRKR; 0% in the test on PRKX; 0% in the test on PRP4. For the same compound, the “%Inh” value with PYK2 is 1%; with QSK, 1%; in the test with RAF1, 0%; with RET, 38%; in the test on RIOK1, 54%; in the test on RIOK2 it was 10%. Further, the “%Inh” value in the test with RIOK3 came to 46%; in the test with RIPK1, 8%; in the test with RIPK2 it was 53%; in the test on RIPK4, 26%; with RIPK5, 4%; in the test on ROCK1, 42%. The “%Inh” value in the test on ROCK2 is on record as 0%; with ROS1 it was 4%.
On to `Cl.Cl.NC[C@H](CC1CCCCC1)NC(=O)c1cc(Br)c(-c2ccnc3[nH]ccc23)s1` [GSK1581427], for which the “%Inh” value with PRKD3 is reported as 82%; with PRKG1, 99.3%; with PRKG2 it was 98.5%; in the test with PRKR, 0%; in the test with PRKX, 96.2%; in the test with PRP4 it was 78%. In addition, the “%Inh” value is listed as 20% in the test with PYK2; 5% in the test with QSK; 2% in the test on RAF1; 25% with RET; 100% in the test with RIOK1; 66% in the test with RIOK2. For the same compound, the “%Inh” value in the test with RIOK3 is reported as 80%; in the test on RIPK1, 0%; with RIPK2, 0%; in the test with RIPK4, 20%; with RIPK5, 5%; in the test with ROCK1, 100%. For the same compound, the “%Inh” value was 99.1% in the test on ROCK2 and 17% with ROS1.
On to `CN(C)CCOc1ccc(-c2cc(-c3c[nH]nc3-c3ccccn3)ccn2)cc1` [GW835314], for which the “%Inh” value was 91.5% with PRKD3; 0% in the test on PRKG1; 12% with PRKG2; 0% in the test on PRKR; 0% in the test with PRKX; 0% in the test with PRP4. In addition, the “%Inh” value stood at 0% in the test on PYK2; 9% in the test on QSK; 28% in the test on RAF1; 36% in the test on RET; 0% in the test on RIOK1; 2% in the test with RIOK2. In addition, the “%Inh” value in the test with RIOK3 stood at 8%; in the test on RIPK1 it was 0%; in the test with RIPK2 it was 78%; with RIPK4, 16%; in the test on RIPK5, 14%; in the test on ROCK1 it was 9%. The “%Inh” value in the test with ROCK2 turned out to be 18%; in the test with ROS1, 21%.
